{"source": "PubChem BioAssay AID651958", "about": "(The Scripps Research Institute Molecular Screening Center, 2012)", "note": "Where “and” joins values, the source holds several entries; their conditions need not be identical. Equal values may be shown once. Screen size: about 370,000 compounds; about 2,000 (0.54%) were called active. Rule as the data show it: active = inhibition above about 30%; inactive = the rest. The full list was thinned out, with actives kept by preference."}
{"tested_on": "Crimean-Congo hemorrhagic fever virus L polyprotein viral ovarian tumor (vOTU) protease domain", "assay": "CCHFV vOTU protease inhibitors, primary screen, biochemical, Pep-AMC substrate, fluorescence (AID 651958); also: 0% = vehicle wells with enzyme and 100% = no enzyme wells", "conditions": "at 11.5 µM, stronger effect = higher value"}
{"smiles": "CC1=NN(c2ccc(Cl)c(C(=O)O)c2)C(=O)/C1=C/c1ccc(-c2ccccc2[N+](=O)[O-])o1", "inhibition": "32.7% (active)"}
{"smiles": "FC(F)(F)c1cc(C(F)(F)F)c2ccc(N3CCN(c4ccccc4)CC3)nc2n1", "inhibition": "-0.35% (inactive)"}
{"smiles": "COc1ccc(C(=O)OCC(=O)c2ccc(C)c(S(=O)(=O)N3CCOCC3)c2)cc1OC", "inhibition": "-12.5% (inactive)"}
{"smiles": "CCOC(=O)N1CCN(Cc2nc3cc(NC(=O)CC)ccc3n2CC)CC1", "inhibition": "10.5% (inactive)"}
{"smiles": "CCc1ccc2c(c1)C1(NN=C(c3ccccc3)S1)C(=O)N2", "note": "(stereo unspecified)", "inhibition": "1.82% (inactive)"}
{"smiles": "COCCNC(=O)Nc1ccc2nc(-c3ccco3)c(-c3ccco3)nc2c1", "inhibition": "36% (active)"}
{"smiles": "Cc1ccc(S(=O)(=O)N2CCC(=O)N([C@H](COCc3ccccc3)Cc3ccccc3)CC2)cc1", "inhibition": "4.4% (inactive)"}
{"smiles": "COc1ccc2c(c1)C(C)=CC(C)(C)N2C(=O)CNCc1ccc2c(c1)OCO2", "inhibition": "-2.62% (inactive)"}
{"smiles": "Cc1cccc(OCC(=O)Nc2ccc(C(=O)O)cc2NC(=O)COc2cccc(C)c2)c1", "inhibition": "16.7% (inactive)"}
{"smiles": "O=C(NCc1ccccn1)C1CCN(S(=O)(=O)c2ccc(Br)cc2)CC1", "inhibition": "-7.95% (inactive)"}
{"smiles": "CCOC(=O)C1C(c2ccc(O)cc2)NC(=O)NC1(O)C(F)(F)F", "note": "(stereo unspecified)", "inhibition": "-18.4% (inactive)"}
{"smiles": "O=C(COC(=O)Cc1c[nH]c2ccccc12)NCCc1ccccc1", "inhibition": "-6.33% (inactive)"}
{"smiles": "O=C(CCl)NNc1cccc(Cl)n1", "inhibition": "2.47% (inactive)"}
{"smiles": "CC(=O)N(C1=C(Cl)C(=O)c2ccccc2C1=O)c1ccc(C(=O)O)cc1", "inhibition": "99.3% (active)"}
{"smiles": "CCC1(C)Cc2c(sc3nnn(CC(=O)Nc4ccc(Cl)cc4)c(=O)c23)CO1", "note": "(stereo unspecified)", "inhibition": "-1.67% (inactive)"}
{"smiles": "CCCNC(=O)c1ccc(N2CCC3(CC2)CC(c2ccc(Cl)cc2)=NO3)c([N+](=O)[O-])c1", "inhibition": "5.33% (inactive)"}
{"smiles": "CN(CC(=O)Nc1ccccc1F)CC(=O)Nc1ccccc1Br", "inhibition": "-17.7% (inactive)"}
{"smiles": "COc1cccc(CNC(=O)CCC2CCCN(C(=O)c3ccoc3C)C2)c1", "note": "(stereo unspecified)", "inhibition": "-3.63% (inactive)"}
{"smiles": "COc1ccc(-c2cn(-c3ccc(C)cc3)c(=O)n2CC(=O)Nc2ccc(OC)c(OC)c2)cc1", "inhibition": "15.2% (inactive)"}
{"smiles": "O=C(c1ccc(N2CCCC2=O)cc1)N1CCN(c2ccc(C(F)(F)F)cc2[N+](=O)[O-])CC1", "inhibition": "3.99% (inactive)"}
{"smiles": "Cc1ccnc(NS(=O)(=O)c2ccc(NC(=O)c3oc4ccccc4c3C)cc2)n1", "inhibition": "29.9% (active)"}
{"smiles": "COc1ccccc1N(CC(=O)Nc1ccc(C)cc1Cl)S(=O)(=O)c1cccs1", "inhibition": "1.37% (inactive)"}
{"smiles": "Cc1cc(C)cc(NC(=S)NCCc2c[nH]c3ccccc23)c1", "inhibition": "30.6% (active)"}
{"smiles": "CCOC(=O)C1=C(C)c2ccccc2OC1C(=O)OCC", "note": "(stereo unspecified)", "inhibition": "16.2% (inactive)"}
{"smiles": "O=C1Cc2ccccc2Sc2ccc(Cl)cc21", "inhibition": "7.8% (inactive)"}
{"smiles": "CN(C)c1ccc(N/C=C/C(=O)C(F)(F)F)cc1", "inhibition": "65% (active)"}
{"smiles": "CCCCNC(=O)C[C@@H]1C[C@@]2(C(=O)OC)CC(C)(C)CC=C2N(Cc2ccco2)C1=O", "inhibition": "4.7% (inactive)"}
{"smiles": "Cc1oc2c(c1C(=O)N1CCOCC1)C(=O)c1ccccc1C2=O", "inhibition": "70.8% (active)"}
{"smiles": "NNC(=O)c1cccc(COCC(F)(F)C(F)F)c1", "inhibition": "-1.18% (inactive)"}
{"smiles": "CC(=O)OCc1cc(=O)n(C)c(=O)n1C", "inhibition": "-3.25% (inactive)"}
{"smiles": "CCn1nc(C)c(CN2CCN(Cc3ccc(OC)c(C)c3C)C(CCO)C2)c1C", "note": "(stereo unspecified)", "inhibition": "-10.4% (inactive)"}
{"smiles": "O=C(Cn1cc(C(F)(F)F)ccc1=O)Nc1ccc2c(c1)OCCO2", "inhibition": "8.6% (inactive)"}
{"smiles": "NCCN1CCN2C(=O)CN(C(=O)c3ccccc3)CC12", "note": "(stereo unspecified)", "inhibition": "12.1% (inactive)"}
{"smiles": "Cc1cc(N2CCNC[C@@H]2C)ccc1N1CC[C@H](O)C1", "inhibition": "-1.97% (inactive)"}
{"smiles": "CCOC(=O)N1CCC(NC(=O)Cc2cn(C)c3ccccc23)CC1", "inhibition": "3.03% (inactive)"}
{"smiles": "Cc1ncc([N+](=O)[O-])n1CCOC(=O)c1ccc(Br)cc1", "inhibition": "-0.48% (inactive)"}
{"smiles": "Cc1ccc(O)c(NC(=O)c2cc(-c3ccco3)on2)c1", "inhibition": "-0.2% (inactive)"}
{"smiles": "CC(C)c1c(CN(C)C(C)Cc2ccccc2)n(C)n(-c2ccccc2)c1=O", "note": "(stereo unspecified)", "inhibition": "3.82% (inactive)"}
{"smiles": "O=C1Nc2ccc([N+](=O)[O-])cc2C1=Nc1cccc(CO)c1", "inhibition": "58.7% (active)"}
{"smiles": "CCOc1ccc(C2C(C#N)=C(N)N(N(C)C)C3=C2C(=O)CCC3)cc1", "note": "(stereo unspecified)", "inhibition": "16.2% (inactive)"}
{"smiles": "O=C(CCl)N(Cc1cccc([N+](=O)[O-])c1)c1cccc(Cl)c1", "inhibition": "0.95% (inactive)"}
{"smiles": "CCN(CC(=O)NCc1cccs1)c1nnnn1-c1ccccc1", "inhibition": "-6.07% (inactive)"}
{"smiles": "Cc1ccc(S(=O)(=O)N2[C@@H](c3ccc(Br)cc3)C(C(=O)O)=C[C@H]2CC2CCCC2)cc1", "inhibition": "34.2% (active)"}
{"smiles": "COc1cc(C(=O)OCC(=O)NC23CC4CC(CC(C4)C2)C3)cc(OC)c1OC", "inhibition": "12.9% (inactive)"}
{"smiles": "Cn1c(=NC(=O)c2ccco2)sc2cccc(F)c21", "inhibition": "5.27% (inactive)"}
{"smiles": "O=C(Nc1ccc(F)cc1)C(=O)c1cn(CC(=O)N2CCOCC2)c2ccccc12", "inhibition": "-0.24% (inactive)"}
{"smiles": "CC(C)(C)NC(=O)C(c1ccco1)N(Cc1ccc2c(c1)OCO2)C(=O)Cn1nnc2ccccc21", "note": "(stereo unspecified)", "inhibition": "5.93% (inactive)"}
{"smiles": "O=C(NC1=CC(=O)c2ccccc2C1=O)c1ccccc1", "inhibition": "101% (active)"}
{"smiles": "COCCn1nnnc1C(c1cc2ccc(OC)cc2[nH]c1=O)N1CCc2ccccc2C1", "note": "(stereo unspecified)", "inhibition": "103% (active)"}
{"smiles": "COc1ccc(C2=Nc3cc(C)ccc3OC2)cc1", "inhibition": "14.7% (inactive)"}
{"smiles": "O=C(CSc1nnc2c(n1)[nH]c1ccccc12)NC1CCCCC1", "inhibition": "-13% (inactive)"}
{"smiles": "COc1ccc2c(c1)C(C)=CC(C)(C)N2C(=O)Nc1ccccc1", "inhibition": "51.4% (active)"}
{"smiles": "CN(CC(=O)NCC(c1ccccc1)N1CCCC1)S(=O)(=O)c1ccc(Cl)cc1", "note": "(stereo unspecified)", "inhibition": "-5.38% (inactive)"}
{"smiles": "O=C(Nc1cc(S(=O)(=O)N2CCOCC2)ccc1N1CCOCC1)c1c(F)cccc1Cl", "inhibition": "8.3% (inactive)"}
{"smiles": "CC(NC(=O)CN1CCN(Cc2ccc(Cl)cc2)C1=O)c1ccc2c(c1)OCCO2", "note": "(stereo unspecified)", "inhibition": "11.5% (inactive)"}
{"smiles": "Cc1cc(C)c2c(=O)[nH]c(SCC(=O)Nc3ccc(Br)cc3)nc2n1", "inhibition": "36% (active)"}
{"smiles": "CC1(C)S[C@@H]2[C@H](NC(=O)COc3ccccc3)C(=O)N2C1C(=O)OCc1ccccc1", "note": "(stereo partly specified)", "inhibition": "3.3% (inactive)"}
{"smiles": "CCCc1ccc(OCC(O)CN2CCN(CCO)CC2)cc1", "note": "(stereo unspecified)", "inhibition": "-10.8% (inactive)"}
{"smiles": "CN(C)c1ccc(NC(=O)CSc2n[nH]c(-c3ccco3)n2)cc1", "inhibition": "4.49% (inactive)"}
{"smiles": "O=C1C(Cl)=C(Oc2ccccc2)C(=O)c2ccccc21", "inhibition": "6.2% (inactive)"}
{"smiles": "COC(=O)[C@]1(Cc2ccccc2)N[C@H](CN(C)S(=O)(=O)c2ccc(OC(F)(F)F)cc2)[C@@H]2C(=O)N(Cc3ccccc3)C(=O)[C@@H]21", "inhibition": "3.43% (inactive)"}
{"smiles": "CCCc1ccc(C(=O)COC(=O)CN2C(=O)NC3(CCCCC3C)C2=O)cc1", "note": "(stereo unspecified)", "inhibition": "16.5% (inactive)"}
{"smiles": "COc1ccc(C(=O)OCC(=O)c2ccc(Cl)s2)c(OC)c1OC", "inhibition": "7.84% (inactive)"}
{"smiles": "Oc1ccc(/C=N/Nc2ccc(C(F)(F)F)cn2)cc1O", "inhibition": "31.3% (active)"}
{"smiles": "CCOC(=O)[C@H]1[C@H]2COc3ccccc3[C@@H]2N2C(=O)CN(Cc3ccccc3)C(=O)[C@@]12C", "inhibition": "-6.74% (inactive)"}
{"smiles": "O=C(O)c1ccccc1/C=N/Nc1ccc(S(=O)(=O)Nc2ccc(Cl)cc2)cc1[N+](=O)[O-]", "inhibition": "31.2% (active)"}
{"smiles": "COc1ccc(CNS(=O)(=O)c2cc3c4c(c2)CCN4C(=O)CC3)cc1", "inhibition": "9.3% (inactive)"}
{"smiles": "CCc1cccc(C)c1N(C(=O)Cn1c(CO)nc2ccccc21)C(C)COC", "note": "(stereo unspecified)", "inhibition": "6.13% (inactive)"}
{"smiles": "COc1ccc(NC(=O)CNC(=O)Cn2ccc3ccccc3c2=O)c(OC)c1", "inhibition": "-6.81% (inactive)"}
{"smiles": "CC(C(=O)N=Nc1c(O)n(C)c2ccc(Br)cc12)n1cnc2ccccc2c1=O", "note": "(stereo unspecified)", "inhibition": "-4.46% (inactive)"}
{"smiles": "O=C(Nc1cc(S(=O)(=O)Nc2ccc(Cl)cc2)ccc1O)c1ccc(F)cc1F", "inhibition": "1.4% (inactive)"}
{"smiles": "COc1ccc(S(=O)(=O)/N=C2\\C=C(NS(=O)(=O)c3ccccc3)C(=O)c3ccccc32)cc1", "inhibition": "65% (active)"}
{"smiles": "CCCn1c(N)c(C(=O)CSc2nnc(Cc3cccs3)n2C2CC2)c(=O)[nH]c1=O", "inhibition": "-3.09% (inactive)"}
{"smiles": "C[C@]12C=CC(=O)C=C1CC[C@@H]1[C@@H]2C(=O)C[C@@]2(C)[C@H]1CC[C@]2(O)C(=O)CO", "inhibition": "0.7% (inactive) and 3.02% (inactive)"}
{"smiles": "CC1CCCN(c2ccc(C(=O)NCCc3ccccc3)cn2)C1", "note": "(stereo unspecified)", "inhibition": "-7.43% (inactive)"}
{"smiles": "CC1(c2cccc(Br)c2)NC(=O)N(CC(=O)NCCC2=CCCCC2)C1=O", "note": "(stereo unspecified)", "inhibition": "6.44% (inactive)"}
{"smiles": "Cc1noc(C)c1S(=O)(=O)N(C)C[C@H]1OCCCC[C@@H](C)Oc2ccc(NC(=O)CCCN(C)C)cc2C(=O)N([C@H](C)CO)C[C@@H]1C", "inhibition": "-8.1% (inactive)"}
{"smiles": "COP(=O)(OC)C(NC(=O)c1ccc(C)cc1)C(Cl)(Cl)Cl", "note": "(stereo unspecified)", "inhibition": "-12.8% (inactive)"}
{"smiles": "O=C(O)CCN1C(=O)CC2(CCCCC2)C1=O", "inhibition": "2.77% (inactive)"}
{"smiles": "O=C(COC(=O)/C=C/c1ccc(S(=O)(=O)N2CCCCCC2)cc1)NCc1ccccc1Cl", "inhibition": "-8.91% (inactive)"}
{"smiles": "CCN(CC(=O)Nc1c(F)cccc1F)C(=O)c1ccc(-c2ccccc2)cc1", "inhibition": "-7.05% (inactive)"}
{"smiles": "CC(C)(C)n1nnnc1C(c1ccccc1F)N1CCN(C(=O)c2ccco2)CC1", "note": "(stereo unspecified)", "inhibition": "9.18% (inactive)"}
{"smiles": "O=S(=O)(Cc1noc(-c2ccc(OC(F)(F)F)cc2)n1)c1ccc(F)cc1", "inhibition": "2.35% (inactive)"}
{"smiles": "Cc1cc(Cl)c(S(=O)(=O)NCc2cccnc2)cc1OCC(N)=O", "inhibition": "-2.02% (inactive)"}
{"smiles": "CCCCCCCCNS(=O)(=O)/C=C/c1cc(C)ccc1CNC(=O)OC(C)(C)C", "inhibition": "29.5% (inactive)"}
{"smiles": "COC(=O)[C@]12C[C@H](CC(=O)NCc3ccc(C)o3)C(=O)N(CCC3=CCCCC3)C1=C[C@H](C(C)(C)C)O[C@@H]2C", "inhibition": "29.6% (active)"}
